Bioassay records from PubChem.
FadD28 binding – inhibitors of Mycobacterium tuberculosis FadD28 bisubstrate binding. FadD28 bisubstrate probe binding, fluorescence polarization. inhibition, % at 12.5 µM. actives 0.22% (n = 360,000); in the data active = inhibition above about 8.5%, passing the limit was not always enough
TcdB GH inh – blocks C. difficile toxin B glycohydrolase activity. TcdB glycohydrolase enzymatic assay, plate reader. inhibition, % at 9.99 µM. AID 652162. actives 0.24% (n = 350,000); in the data active = inhibition above about 10%
UGM FP inh – inhibitors of M. tuberculosis UDP-galactopyranose mutase; purified UGM, fluorescence polarization probe displacement; actives 0.06% (n = 320,000); inhibition, % at 10 µM; P9WIQ1; AID 504406; in the data active = inhibition above about 10%, passing the limit was not always enough
Mtb BioA inh – blocks M. tuberculosis BioA enzyme activity; purified M. tuberculosis BioA enzyme, plate reader; inhibition, % at 9.99 µM; actives 0.096% (n = 360,000); in the data active = inhibition above about 40%
RecA splice inh – Mtb RecA intein splicing inhibition | P9WHJ3 | cell-free RecA intein splicing, fluorescence | inhibition, % (no concentration beside the values) | actives 0.75% (n = 290,000) | AID 2221; in the data active = inhibition above about 30%
Target sequence (P9WHJ3 whole entry, looked up, canonical isoform): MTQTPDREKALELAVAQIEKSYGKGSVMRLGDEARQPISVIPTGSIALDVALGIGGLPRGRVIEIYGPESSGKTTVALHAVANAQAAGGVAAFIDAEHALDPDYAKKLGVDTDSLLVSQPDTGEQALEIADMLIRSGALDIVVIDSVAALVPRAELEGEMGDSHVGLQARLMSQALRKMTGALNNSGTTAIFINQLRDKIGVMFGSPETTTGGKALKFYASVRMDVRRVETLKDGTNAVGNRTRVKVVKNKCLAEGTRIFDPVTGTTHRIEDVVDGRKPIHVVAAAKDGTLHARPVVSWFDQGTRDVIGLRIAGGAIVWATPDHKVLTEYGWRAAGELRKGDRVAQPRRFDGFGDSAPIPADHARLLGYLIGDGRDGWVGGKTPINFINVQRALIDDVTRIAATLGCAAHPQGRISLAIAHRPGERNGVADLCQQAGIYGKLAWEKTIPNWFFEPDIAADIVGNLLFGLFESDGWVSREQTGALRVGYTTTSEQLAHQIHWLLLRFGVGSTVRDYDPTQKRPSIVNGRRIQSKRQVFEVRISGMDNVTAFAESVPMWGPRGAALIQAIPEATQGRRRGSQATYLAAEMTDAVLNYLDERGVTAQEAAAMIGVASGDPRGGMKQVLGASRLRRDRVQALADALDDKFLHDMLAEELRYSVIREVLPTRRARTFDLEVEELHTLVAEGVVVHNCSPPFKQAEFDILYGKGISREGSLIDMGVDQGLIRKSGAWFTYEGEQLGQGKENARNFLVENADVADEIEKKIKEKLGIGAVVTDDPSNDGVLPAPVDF
Rv3671c protease – Rv3671c (M. tuberculosis) protease inhibition | actives 0.048% (n = 320,000) | P9WHR9 | inhibition, % at 5.96 µM; in the data active = inhibition above about 38%;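 note: extracellular domain of Rv3671c used as enzyme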
GFP chromo cs – counter-screen GFP chromophore formation inhibition. shares compounds with RecA splice inh. cell-free GFP chromophore formation, fluorescence. EC50, µM. actives 83% (n = 2,100). AID 434968; call rule not given here
Hits are given with their value; - = inactive; . = no result given. A selection: hits, their analogues and other compounds. The true share with any hit is near 0.9%.

SMILES	FadD28 binding	TcdB GH inh	UGM FP inh	Mtb BioA inh	RecA splice inh	Rv3671c protease	GFP chromo cs
Cc1ccc(CNC(=O)c2ccc(N(C)S(=O)(=O)c3ccccc3)cc2)cc1	-	-	-	-	37.4	-	-
Cc1ccc(N2C(=O)C(Cl)=C(N3CCOCC3)C2=O)c(C)c1	-	-	-	-	60.0	-	10.7
C[C@H]1CN([C@@H](C)CO)C(=O)c2cc(NS(C)(=O)=O)ccc2O[C@H]1CN(C)Cc1ccc(C(F)(F)F)cc1	.	-	.	-	.	.	.
C[C@@H]1CCCCO[C@H](CN(C)C(=O)C2CCCCC2)[C@@H](C)CN([C@@H](C)CO)C(=O)c2cc(NC(=O)c3ccncc3)ccc2O1	.	-	.	-	.	.	.
O=c1c(Cl)c(Cl)cnn1Cc1ccccc1Cl	.	.	-	.	38.2	-	20.1
CCCc1noc2c1C(c1ccoc1)C(C#N)=C(N)N2 (stereo not given)	-	.	-	-	79	-	-
CCc1ccccc1N1C(=O)C(Cl)=C(N2CCOCC2)C1=O	-	-	-	-	67.4	-	9.91
CC1=C(C)/C(=N\OC(=O)/C=C/c2ccccc2)C=CC1=O	-	.	-	-	38	-	-
Oc1cccc(C=Nc2cccc3ccccc23)c1O	-	-	-	-	31.4	-	15.2
CC(=O)Oc1ccc(-n2c(=O)c3ccccc3c3ccccc3c2=O)cc1	-	-	-	.	-	-	.
Cc1noc(C)c1NC(=O)N[C@@H]1C=C[C@@H](CC(=O)NCCCN(C)C)O[C@H]1CO	.	-	.	-	.	.	.
COc1cc(C(=O)c2nccc3cc(OC)c(OC)cc23)c([N+](=O)[O-])cc1OC	-	-	-	.	95	-	0.39
Cc1c(N=C2C=CC(=O)c3ccccc32)c(=O)n(-c2ccccc2)n1C	-	-	.	.	72.3	.	1.81
Cc1nnc(Sc2nc3ccccc3o2)c2ccccc12	-	.	-	-	49.9	-	27.5
O=C1C=C(N2CCOCC2)c2ccccc2C1=O	-	-	-	-	96.8	-	0.557
Cc1cnc([N+](=O)[O-])n1CCOC(=O)c1cccc(F)c1	-	-	-	-	-	-	.
C[C@H](CO)N1C[C@H](C)[C@H](CN(C)C(=O)c2cccnc2)Oc2cc(C#CC3(O)CCCC3)ccc2S1(=O)=O	.	-	.	-	.	.	.
O=[N+]([O-])c1c(Nc2ccc(O)cc2)cc(Cl)c2nonc12	-	-	-	-	95	-	1
C[C@@H](NC(=O)C[C@H]1CC[C@H]2[C@@H](COC[C@H](O)CN2C(=O)Nc2ccccc2)O1)c1ccccc1	.	-	.	-	.	.	.
COC(=O)c1c(NC(=O)/C=C/C(=O)O)sc(C)c1-c1ccc(C(C)C)cc1	-	-	-	.	77	-	13
CC(C)NC(=O)Nc1ccc2c(c1)C(=O)N([C@H](C)CO)C[C@H](C)[C@@H](CN(C)S(C)(=O)=O)OCCCC[C@H](C)O2	.	-	.	-	.	.	.
Clc1ncnc2scc(C3COc4ccccc4O3)c12 (stereo not given)	-	.	-	-	67	-	20
C[C@H](CO)N1C[C@H](C)[C@@H](CN(C)Cc2ccccn2)Oc2ncc(C#Cc3cccc(F)c3)cc2C1=O	.	-	.	-	.	.	.
Cc1ccc(NC2=C/C(=N/S(=O)(=O)c3cccs3)c3ccccc3C2=O)cc1	-	-	-	.	31	-	0.14
CCOC(=O)c1c(NC(=O)/C=C/C(=O)O)sc(C)c1-c1ccc(F)cc1	-	-	-	.	60	-	34
SMILES	FadD28 binding	TcdB GH inh	UGM FP inh	Mtb BioA inh	RecA splice inh	Rv3671c protease	GFP chromo cs
COc1ccc(/C=C2/C(=O)N(c3ccccc3)N=C2C)cc1	-	.	-	-	69.2	-	3.19
COc1ccc(C(=O)n2nnc3ccccc32)cc1Br	-	.	-	-	35	-	-
O=C1CCCC2=C1C1(O)C(=O)c3ccccc3C1(O)O2 (stereo not given)	-	.	-	.	88.5	-	10.2
Cc1c(N=C2C=C(Br)C(=O)C(Br)=C2)c(=O)n(-c2ccccc2)n1C	-	-	.	.	.	.	.
CCSc1nnc(-c2ccc(C)cc2)c2ccccc12	-	-	-	-	-	-	.
Cc1ccccc1CS(=O)(=O)c1nnc([C@H](Cc2ccccc2)NC(=O)OC(C)(C)C)o1	-	-	-	-	41.5	-	11.7
CCCC#Cc1cnc2c(c1)C(=O)N([C@@H](C)CO)C[C@H](C)[C@H](CN(C)C(=O)Nc1ccccc1F)O2	.	-	.	-	.	.	.
Cc1cccc(CN2CCN(c3ccccn3)CC2)c1	-	.	-	-	-	-	.
O=C(O)c1cccc(Nc2cc(Cl)c3nonc3c2[N+](=O)[O-])c1	-	-	-	.	88	-	4.8
COc1ccc(NC(=O)N(C)C[C@@H]2Oc3ccc(NC(=O)NC(C)C)cc3CC(=O)N([C@H](C)CO)C[C@H]2C)cc1	.	-	.	-	.	.	.
CC(C)=CCC/C(C)=C/CC/C(C)=C/CC/C(C)=C/CC1=C(C)C(=O)c2ccccc2C1=O	-	-	.	-	-	-	.
COCC(=O)c1[nH]c2ccccc2c1C	-	.	-	-	-	-	.
O=C(CSCc1ccc([N+](=O)[O-])cc1)N/N=C/c1cccnc1	-	-	-	-	38.1	-	-
CCOc1ccc(N2C(=O)C(Cl)=C(N3CCOCC3)C2=O)cc1	-	-	-	-	.	-	.
N=c1c2c(ncn1Cc1ccco1)Oc1ccc3ccccc3c1C2c1ccccc1 (stereo not given)	-	.	-	.	30	-	33
Cc1ccc(S(=O)(=O)NC(=O)Nc2cc(C)ccc2F)cc1	-	.	-	-	-	-	.
COc1cc(/C=C(\C#N)c2nc3ccccc3s2)cc([N+](=O)[O-])c1O	-	-	.	.	.	.	.
COc1ccc(NC(=O)N(C)C[C@@H]2Oc3c(NS(=O)(=O)c4ccc(OC)cc4)cccc3C(=O)N([C@@H](C)CO)C[C@H]2C)cc1	.	-	.	-	.	.	.
CC(C)NC(=O)Nc1ccc2c(c1)C(=O)N([C@@H](C)CO)C[C@@H](C)[C@@H](CN(C)C(=O)Cc1ccccc1)OCCCC[C@@H](C)O2	.	-	.	-	.	.	.
CC(C)c1nnc(NC(=O)c2nc(S(=O)(=O)Cc3ccccc3F)ncc2Cl)s1	.	-	-	.	83.1	-	13.9
Cc1ccc(S(=O)(=O)NCC2CCC(C(=O)NCCCN3CCOCC3)CC2)cc1 (stereo not given)	-	.	-	-	-	-	-
OCCN1CCN(CCCN2c3ccccc3Sc3ccc(C(F)(F)F)cc32)CC1	-	-	-	-	-	-	.
COc1ccc2nc(C)cc(Sc3nc4ccccc4s3)c2c1	-	-	-	-	38	-	24
Cc1cc(N/N=C/c2ccc(O)c(C)c2O)nc(-c2ccccc2O)n1	-	.	-	-	47	-	-
C[C@@H]1CN([C@@H](C)CO)C(=O)Cc2cc(NC(=O)CCN3CCOCC3)ccc2O[C@H]1CN(C)Cc1ccncc1	.	-	.	-	.	.	.
CN(c1ccccc1)S(=O)(=O)c1ccc(C(=O)NCc2ccc(F)cc2)cc1	-	-	-	-	.	-	.
CCNC(=O)C[C@H]1CC[C@H]2[C@@H](COC[C@H](O)CN2C(=O)Nc2ccc3c(c2)OCO3)O1	.	-	.	-	.	.	.
Cc1noc(C)c1S(=O)(=O)Nc1ccc2c(c1)C(=O)N([C@H](C)CO)C[C@@H](C)[C@@H](CN(C)S(C)(=O)=O)OCCCC[C@H](C)O2	.	-	.	-	.	.	.
